Results on 7 molecules are retold here after PubChem BioAssay (EPA / NIEHS).

SMILES strings stand for the structures. Activity calls are given as the source filed them. How the source made its calls: active means hit-call score of the fitted dose curve at least 0.9, where 1 is the maximum; inactive means score below 0.9.

Experiment [1] is described as follows: ATG_GLI_CIS: Attagene CIS-FACTORIAL HepG2 Assay for human Zinc Finger Protein GLI1 (AID 2282945). The note with it: HepG2, Attagene cis-factorial reporter mRNA, GLI element; actives raise or lower the signal. The method, boiled down: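 Bidirectional curve fits relative to DMSO, using reporter mRNA levels from RT-PCR plus capillary electrophoresis. Cells were HepG2 transiently carrying cis-regulated reporter constructs, harvested 24 h after dosing.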

The nature of experiment [2]: ATG_GRE_CIS: Attagene CIS-FACTORIAL HepG2 Assay for human Glucocorticoid Response Elements (GRE) (AID 2282947). The note with it: HepG2 GRE cis-reporter, Attagene multiplex mRNA; actives raise or lower the signal. The method, boiled down:
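Assay uses human hepatoma HepG2 cells transfected with cis-promoter reporter units, exposed 24 h. mRNA from reporters detected by RT-PCR plus capillary electrophoresis; DMSO serves as negative control and baseline.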

A short description of experiment [3]: ATG_ISRE_CIS: Attagene CIS-FACTORIAL HepG2 Assay for human Interferon Regulatory Factor 1 (IRF1) binding to an Interferon-Stimulated Response Element (ISRE) (AID 2282948). Particulars: HepG2 ISRE cis-reporter (Attagene), mRNA transcription readout; actives raise or lower the signal. The procedure, abridged: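 Transfected HepG2 (multiple reporter transcription units, cis elements) dosed 24 h. RNA → oligo(dT) RT → PCR → 6-FAM primer extension → HpaI → CE. DMSO = negative control/baseline.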

Experiment [4] can be described thus: ATG_M_32_CIS: Attagene CIS-FACTORIAL HepG2 Assay for M32 Transcription Factor (Internal Marker) (AID 2282949).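 Further: background control marker of the multiplexed CIS panel rather than a real target.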 Particulars: HepG2 Attagene cis-factorial M32 reporter, mRNA; actives raise or lower the signal. The procedure, abridged: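 Internal background marker read-out: RT-PCR/capillary electrophoresis fluorescence of reporter transcripts from transiently transfected HepG2 cells after 24 h chemical exposure. Activity fitted bidirectionally relative to DMSO negative control.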

Experiment [5] can be described thus: ATG_M_06_CIS: Attagene CIS-FACTORIAL HepG2 Assay for M06 Transcription Factor (Internal Marker) (AID 2282950). Particulars: HepG2 Attagene CIS-FACTORIAL M06 internal marker reporter; actives raise or lower the signal. The method, boiled down:
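Measured 24 h post-dosing in transiently transfected HepG2 cells, this internal-marker endpoint reports reporter mRNA via RT-PCR with fluorescent primer extension and capillary electrophoresis. DMSO served as negative control and baseline for bidirectional fitting.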

For experiment [6], the target named is Hypoxia-inducible factor 1-alpha (Homo sapiens) (UniProt Q16665). Description: ATG_HIF1a_CIS: Attagene CIS-FACTORIAL HepG2 Assay for human Hypoxia Inducible Factor 1 (HIF1A) (AID 2282951). The note with it: HepG2 Attagene cis-factorial HIF1a reporter transcription; actives raise or lower the signal. The method, boiled down: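 Transient MRTU transfection of human HepG2 liver cells, 24 h compound treatment, then total RNA isolation, oligo(dT) reverse transcription, PCR amplification, fluorescent labelling and capillary electrophoresis of reporter fragments. Gain or loss relative to DMSO.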

Experiment [7] addresses Hepatocyte nuclear factor 6 (Homo sapiens) (UniProt Q9UBC0). Description: ATG_HNF6_CIS: Attagene CIS-FACTORIAL HepG2 Assay for human Hepatocyte Nuclear Factor 6 (HNF6) (AID 2282952). Particulars: HepG2 Attagene cis-factorial HNF6 reporter transcription; actives raise or lower the signal. The procedure, abridged: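 Transiently transfected HepG2 cells expressing cis-regulated reporter transcription units were exposed to chemical for 24 h in a 24-well format. Reporter transcript abundance was determined by fluorescence capillary electrophoresis.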

Experiment [8] has as its target Heat shock factor protein 1 (Homo sapiens) (UniProt Q00613). The experiment is described as follows: ATG_HSE_CIS: Attagene CIS-FACTORIAL HepG2 Assay for human Heat Shock Transcription Factor 1 (HSE) (AID 2282953). The note with it: HepG2 HSE cis-reporter, Attagene RNA transcription; actives raise or lower the signal. The method, boiled down:
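Reporter mRNA induction in HepG2 is measured 24 h after dosing, using transiently transfected multiplexed cis-regulated reporter units. Signal comes from capillary electrophoresis of labelled RT-PCR products, with DMSO as negative control.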

A short description of experiment [9]: ATG_MRE_CIS: Attagene CIS-FACTORIAL HepG2 Assay for human Metal Responsive Element (MRE) (AID 2282954). Particulars: HepG2 MRE cis-reporter transcription, Attagene multiplex; actives raise or lower the signal. The procedure, abridged:
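After a 24 h chemical exposure, transiently transfected HepG2 cells yield RNA whose reporter sequences are amplified, FAM-labelled and sized by capillary electrophoresis. Curves are fitted bidirectionally relative to DMSO.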

A short description of experiment [10]: ATG_PBREM_CIS: Attagene CIS-FACTORIAL HepG2 Assay for human Phenobarbital-responsive Enhancer Module (PBREM) (AID 2282955). The note with it: HepG2 PBREM cis-reporter, Attagene multiplexed transcription; actives raise or lower the signal. The method, boiled down: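 Endogenous transcription factors in human liver HepG2 cells drive a PBREM cis-element reporter, whose transcript level after 24 h treatment is quantified by RT-PCR with capillary electrophoresis; activity fitted in both directions against DMSO.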

The target in experiment [11] is Paired box protein Pax-6 (Homo sapiens) (UniProt P26367). The experiment is described as follows: ATG_Pax6_CIS: Attagene CIS-FACTORIAL HepG2 Assay for human Paired Box 6 (PAX6) (AID 2282956). Particulars: HepG2 CIS-FACTORIAL PAX6 reporter transcription, RNA readout; actives raise or lower the signal. The method, boiled down:
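Transient MRTU transfection of HepG2 → compound exposure 24 h → TriZol RNA, oligo(dT) RT → PCR, 6-FAM primer extension, HpaI cut → capillary electrophoresis; activity fitted both directions against DMSO.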

Experiment [12] in a line: ATG_PPRE_CIS: Attagene CIS-FACTORIAL HepG2 Assay for human Peroxisome Proliferator-activated Response Element (PPRE) (AID 2282958). Particulars: HepG2 PPRE cis-element reporter, Attagene transcription factor profiling; actives raise or lower the signal. The method, boiled down: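 HepG2, transient MRTU transfection (cis promoter elements, endogenous TFs). 24 h dosing. RNA → oligo(dT) RT → PCR → 6-FAM primer extension → HpaI digest → CE. Bidirectional fit vs DMSO.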

The nature of experiment [13]: ATG_RORE_CIS: Attagene CIS-FACTORIAL HepG2 Assay for human RAR-related Orphan Receptor Element (RORE) (AID 2282959). The note with it: HepG2 Attagene cis-factorial RORE reporter, mRNA; actives raise or lower the signal. The procedure, abridged: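 Transient MRTU transfection of human HepG2 liver cells (FuGene 6); 24 h compound exposure; TriZol RNA, oligo(dT) RT, PCR, FAM labeling, HpaI cut, CE fragment analysis. DMSO = negative control/baseline.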

A short description of experiment [14]: ATG_Sox_CIS: Attagene CIS-FACTORIAL HepG2 Assay for human SRY-box transcription factor (SOX) (AID 2282960). The note with it: HepG2 Attagene cis-factorial SOX reporter, mRNA; actives raise or lower the signal. The method, boiled down:
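Endogenous factor activity in human liver HepG2 cells carrying transfected cis-regulated reporter units. RNA taken 24 h post-dose, reverse-transcribed, PCR-amplified and sized by capillary electrophoresis. Gain or loss of signal fitted relative to DMSO.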

The target of experiment [15] is Transcription factor Sp1 (Homo sapiens) (UniProt P08047). Description: ATG_Sp1_CIS: Attagene CIS-FACTORIAL HepG2 Assay for human Specificity Protein 1 (Sp1) (AID 2282961). Particulars: HepG2 Sp1 cis-reporter transcription, actives raise or lower the signal. The procedure, abridged:
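Transient MRTU-transfected HepG2, 24 h compound exposure. Total RNA → oligo(dT) RT → PCR of reporter → 6-FAM primer extension → HpaI digest → CE. Endpoint fitted both directions vs DMSO.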

Experiment [16] in a line: ATG_SREBP_CIS: Attagene CIS-FACTORIAL HepG2 Assay for human Sterol Regulatory Element Binding (SREBP) (AID 2282962). Particulars: HepG2 Attagene cis-factorial SREBP reporter, mRNA; actives raise or lower the signal. The procedure, abridged:
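Transfected HepG2 (cis-regulated reporter library, endogenous TFs) → compound 24 h → total RNA → oligo(dT) RT → reporter-specific PCR → FAM primer extension, HpaI cut → CE fluorescence. Fit bidirectional vs DMSO.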

The target of experiment [17] is Signal transducer and activator of transcription 3 (Homo sapiens) (UniProt P40763). Description: ATG_STAT3_CIS: Attagene CIS-FACTORIAL HepG2 Assay for human Signal Transducer and Activator of Transcription 3 (STAT3) (AID 2282963). Particulars: HepG2, Attagene cis-factorial STAT3 reporter transcription; actives raise or lower the signal. The procedure, abridged:
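After a 24 h compound incubation, total RNA from MRTU-transfected HepG2 cells was converted to cDNA and reporter sequences PCR-amplified, labelled and profiled by capillary electrophoresis. Gain and loss of signal were referenced to DMSO.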

A short description of experiment [18]: ATG_TA_CIS: Attagene CIS-FACTORIAL HepG2 Assay for human TA Basal Promoter (AID 2282964). The note with it: HepG2 Attagene CIS-factorial TA basal promoter reporter; actives raise or lower the signal. The method, boiled down:
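Cis-factorial format in HepG2: reporters report endogenous factors, not chimeric Gal4 fusions. After 24 h treatment, reporter transcripts were measured by RT-PCR-capillary electrophoresis fluorescence, analysed bidirectionally versus DMSO.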

A short description of experiment [19]: ATG_PXRE_CIS: Attagene CIS-FACTORIAL HepG2 Assay for human Pregnane X Receptor Element (PXRE) (AID 2282957). Particulars: HepG2 Attagene CIS-FACTORIAL PXRE reporter, mRNA; actives raise or lower the signal. The method, boiled down: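 Cis-element reporter mRNA in human hepatoma HepG2 cells is measured 24 h post-dosing by RT-PCR, primer-extension labeling and capillary electrophoresis; gain or loss of signal is fitted relative to DMSO.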

Sequence of Transcription factor Sp1 (Homo sapiens) (P08047 whole entry, looked up): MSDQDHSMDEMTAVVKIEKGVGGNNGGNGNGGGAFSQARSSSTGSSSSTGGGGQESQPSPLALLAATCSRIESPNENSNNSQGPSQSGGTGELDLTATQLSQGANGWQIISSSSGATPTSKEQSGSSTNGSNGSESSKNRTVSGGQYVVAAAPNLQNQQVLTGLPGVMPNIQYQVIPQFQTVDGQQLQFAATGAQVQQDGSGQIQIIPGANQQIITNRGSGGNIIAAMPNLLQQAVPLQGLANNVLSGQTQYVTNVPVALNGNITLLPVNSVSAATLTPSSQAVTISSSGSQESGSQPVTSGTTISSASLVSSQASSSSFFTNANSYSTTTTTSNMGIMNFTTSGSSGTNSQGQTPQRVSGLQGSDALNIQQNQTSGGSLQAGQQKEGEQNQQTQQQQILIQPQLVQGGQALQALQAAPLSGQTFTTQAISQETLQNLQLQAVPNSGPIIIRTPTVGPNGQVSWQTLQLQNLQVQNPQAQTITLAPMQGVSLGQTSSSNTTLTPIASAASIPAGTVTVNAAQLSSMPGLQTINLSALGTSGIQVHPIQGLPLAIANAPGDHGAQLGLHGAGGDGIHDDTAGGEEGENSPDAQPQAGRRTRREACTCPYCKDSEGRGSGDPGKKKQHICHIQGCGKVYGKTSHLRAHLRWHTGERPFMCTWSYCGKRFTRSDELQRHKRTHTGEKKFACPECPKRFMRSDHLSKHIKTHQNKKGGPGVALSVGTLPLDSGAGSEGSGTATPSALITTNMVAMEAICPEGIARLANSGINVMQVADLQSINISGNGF
Sequence of Paired box protein Pax-6 (Homo sapiens) (P26367 whole entry, looked up): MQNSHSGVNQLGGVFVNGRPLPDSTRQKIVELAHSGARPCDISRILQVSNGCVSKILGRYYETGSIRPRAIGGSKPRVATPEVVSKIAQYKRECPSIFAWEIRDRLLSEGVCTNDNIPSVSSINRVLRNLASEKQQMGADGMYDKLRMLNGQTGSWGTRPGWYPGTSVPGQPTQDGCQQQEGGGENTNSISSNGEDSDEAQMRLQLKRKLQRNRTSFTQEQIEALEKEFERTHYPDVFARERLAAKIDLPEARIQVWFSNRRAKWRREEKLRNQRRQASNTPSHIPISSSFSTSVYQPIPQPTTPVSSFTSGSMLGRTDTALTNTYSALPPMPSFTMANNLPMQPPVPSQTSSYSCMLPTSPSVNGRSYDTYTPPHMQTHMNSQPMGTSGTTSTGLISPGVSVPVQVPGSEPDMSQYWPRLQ
Sequence of Heat shock factor protein 1 (Homo sapiens) (Q00613 whole entry, looked up): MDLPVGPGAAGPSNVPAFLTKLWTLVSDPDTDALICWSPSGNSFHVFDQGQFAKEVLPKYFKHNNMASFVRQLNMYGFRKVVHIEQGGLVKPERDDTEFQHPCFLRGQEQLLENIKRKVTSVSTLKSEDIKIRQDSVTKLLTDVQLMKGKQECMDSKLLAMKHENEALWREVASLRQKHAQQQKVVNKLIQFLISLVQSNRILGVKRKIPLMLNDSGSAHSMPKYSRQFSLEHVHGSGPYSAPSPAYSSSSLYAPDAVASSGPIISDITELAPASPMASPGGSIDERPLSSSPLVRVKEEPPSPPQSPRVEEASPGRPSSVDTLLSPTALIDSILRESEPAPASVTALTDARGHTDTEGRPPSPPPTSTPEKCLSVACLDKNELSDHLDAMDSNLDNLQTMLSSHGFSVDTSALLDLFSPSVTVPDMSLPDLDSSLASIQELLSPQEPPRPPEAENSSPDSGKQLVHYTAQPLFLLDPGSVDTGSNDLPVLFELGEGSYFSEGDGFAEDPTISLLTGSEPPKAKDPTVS
Sequence of Hypoxia-inducible factor 1-alpha (Homo sapiens) (Q16665 whole entry, looked up, the tested form may be a part): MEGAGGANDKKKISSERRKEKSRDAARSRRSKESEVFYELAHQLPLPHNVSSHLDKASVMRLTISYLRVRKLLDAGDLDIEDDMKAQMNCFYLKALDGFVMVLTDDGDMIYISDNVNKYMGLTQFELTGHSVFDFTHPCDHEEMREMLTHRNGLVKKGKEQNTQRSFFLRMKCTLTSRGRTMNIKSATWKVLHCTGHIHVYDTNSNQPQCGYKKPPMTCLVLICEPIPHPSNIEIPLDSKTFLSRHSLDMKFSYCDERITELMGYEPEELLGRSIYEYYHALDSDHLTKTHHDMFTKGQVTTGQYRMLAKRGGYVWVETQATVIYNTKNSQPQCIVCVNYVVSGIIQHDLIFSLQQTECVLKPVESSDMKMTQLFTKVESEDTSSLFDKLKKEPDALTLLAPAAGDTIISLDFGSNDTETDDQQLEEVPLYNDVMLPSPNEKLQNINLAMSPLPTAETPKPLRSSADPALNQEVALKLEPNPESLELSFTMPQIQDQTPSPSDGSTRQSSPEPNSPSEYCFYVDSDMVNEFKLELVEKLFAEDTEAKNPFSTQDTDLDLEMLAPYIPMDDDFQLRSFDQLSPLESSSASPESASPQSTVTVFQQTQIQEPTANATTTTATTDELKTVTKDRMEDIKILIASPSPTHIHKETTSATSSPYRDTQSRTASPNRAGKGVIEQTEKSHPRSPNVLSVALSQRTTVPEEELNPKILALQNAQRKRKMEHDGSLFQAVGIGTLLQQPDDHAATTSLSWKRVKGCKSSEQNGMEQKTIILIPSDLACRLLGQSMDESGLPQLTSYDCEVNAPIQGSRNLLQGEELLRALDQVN
Sequence of Hepatocyte nuclear factor 6 (Homo sapiens) (Q9UBC0 whole entry, looked up): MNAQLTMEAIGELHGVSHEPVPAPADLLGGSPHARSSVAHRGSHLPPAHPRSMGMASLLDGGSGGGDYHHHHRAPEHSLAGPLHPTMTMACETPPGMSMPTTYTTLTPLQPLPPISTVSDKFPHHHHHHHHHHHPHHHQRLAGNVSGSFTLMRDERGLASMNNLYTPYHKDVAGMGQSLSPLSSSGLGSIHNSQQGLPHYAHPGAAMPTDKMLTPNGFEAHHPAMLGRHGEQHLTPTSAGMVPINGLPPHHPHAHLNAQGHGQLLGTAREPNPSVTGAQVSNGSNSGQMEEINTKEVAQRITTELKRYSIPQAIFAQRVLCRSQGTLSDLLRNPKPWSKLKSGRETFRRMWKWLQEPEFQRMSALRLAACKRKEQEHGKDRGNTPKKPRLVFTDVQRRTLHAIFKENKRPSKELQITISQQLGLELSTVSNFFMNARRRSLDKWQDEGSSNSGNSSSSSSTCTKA
Sequence of Signal transducer and activator of transcription 3 (Homo sapiens) (P40763 whole entry, looked up): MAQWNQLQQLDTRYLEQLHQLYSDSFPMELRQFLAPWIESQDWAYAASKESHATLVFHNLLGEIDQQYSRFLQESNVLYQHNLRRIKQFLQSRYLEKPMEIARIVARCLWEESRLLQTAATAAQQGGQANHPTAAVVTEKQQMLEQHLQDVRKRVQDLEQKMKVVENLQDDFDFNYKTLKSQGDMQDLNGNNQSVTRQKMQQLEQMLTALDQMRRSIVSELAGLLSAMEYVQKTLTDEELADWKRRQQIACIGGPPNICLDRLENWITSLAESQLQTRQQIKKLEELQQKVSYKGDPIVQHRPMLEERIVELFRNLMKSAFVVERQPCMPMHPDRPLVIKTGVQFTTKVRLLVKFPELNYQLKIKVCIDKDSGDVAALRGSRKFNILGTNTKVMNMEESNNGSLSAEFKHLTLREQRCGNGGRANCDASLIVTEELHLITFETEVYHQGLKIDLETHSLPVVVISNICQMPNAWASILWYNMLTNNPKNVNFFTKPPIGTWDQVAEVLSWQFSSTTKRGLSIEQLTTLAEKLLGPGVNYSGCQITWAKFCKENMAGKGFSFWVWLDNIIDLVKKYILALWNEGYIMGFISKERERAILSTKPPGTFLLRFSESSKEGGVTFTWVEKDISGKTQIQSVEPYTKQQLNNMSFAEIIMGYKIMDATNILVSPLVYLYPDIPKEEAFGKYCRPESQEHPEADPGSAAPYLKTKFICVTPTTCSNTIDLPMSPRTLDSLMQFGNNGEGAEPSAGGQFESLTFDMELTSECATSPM

Take `Cc1oc(-c2ccccc2)nc1CCOc1cccc2c1ccn2CCC(=O)O`: the molecule was classed as inactive in [1], in [2], in [3], in experiment [4], in experiment [5] and in experiment [6]. Further, the outcome in experiment [7], in experiment [8], in [9], in [10], in [11] and in experiment [14] was inactive. In addition, the result in [15], in experiment [17] and in experiment [18] was inactive. Moreover, the AC50 (commonly the midpoint of the concentration-response curve, whichever way the signal moves) in experiment [12] was 0.0633 µM (active); in experiment [13] it was 23.8 µM (active); in experiment [16], 26.8 µM (active).
Consider `NCCO`, for which the call in [1], in [2], in [3], in experiment [4], in experiment [5] and in experiment [6] was inactive. For the same molecule, the outcome in [7], in [8], in experiment [9], in [11], in experiment [13] and in [14] was inactive. Also, the molecule was classed as inactive in experiment [15], in [16], in experiment [17] and in experiment [18].
For the molecule `CC(=O)C(C)=CC1C(C)=CCCC1(C)C` (stereo not given), the molecule was classed as inactive in [1], in experiment [2], in [3], in [4], in [5] and in experiment [6]. The outcome in [7], in experiment [8], in experiment [9], in experiment [10], in [11] and in experiment [12] was inactive. In addition, the molecule was called inactive in experiment [13], in experiment [14], in experiment [15], in experiment [16], in experiment [17] and in [18].
With `Cc1ccc(C)c(C)c1`, the molecule was classed as inactive in experiment [1], in [2], in experiment [3], in experiment [4], in experiment [5] and in experiment [6]. In addition, the call in experiment [7], in [8], in [9], in experiment [10], in [11] and in experiment [12] was inactive. The molecule was called inactive in [13], in experiment [14], in experiment [15], in experiment [16], in experiment [17] and in [18]. Besides, the AC50 in experiment [19] is 27.5 µM (active).
For the molecule `CC1(C)NC(=O)NC1=O`, the molecule was called inactive in experiment [1], in experiment [2], in experiment [3], in [4], in [5] and in experiment [7]. The outcome in [8], in [9], in [10], in [11], in experiment [12] and in [13] was inactive. Moreover, the call in experiment [14], in [15], in [16], in experiment [17] and in experiment [18] was inactive. In experiment [6], the AC50 was 12 µM (active).
As for `CCCCCCCCCCCCCCCC`, the molecule was called inactive in experiment [1], in experiment [2], in [3], in [4], in experiment [5] and in experiment [6]. For the same molecule, the result in [7], in experiment [8], in [9], in experiment [11], in experiment [12] and in experiment [14] was inactive. Besides, the molecule was classed as inactive in [15], in [16], in experiment [17] and in [18]. The AC50 in experiment [19] is 26.1 µM (active).
In the case of `CCCCC(CC)COC(=O)CC(C(=O)OCC(CC)CCCC)S(=O)(=O)O` (stereo not given), the call in [1], in experiment [2], in experiment [3], in experiment [4], in experiment [5] and in experiment [7] was inactive. Also, the outcome in experiment [8], in [9], in experiment [10], in experiment [11], in [12] and in experiment [13] was inactive. Moreover, the call in experiment [14], in [15], in experiment [17] and in experiment [18] was inactive. The AC50 in experiment [6] is 0.000743 µM (active); in experiment [19] it was 1.1 µM (active); in [16], 14.2 µM (active).
